Results published in PubChem BioAssay.
Activity calls are given as the source filed them. Unless noted, no rule for the calls is given here.

Assays:
[1] = A549 cell viability effects, profiling panel, calcein-AM fluorescence, 48 h, basal (AID 1162); details: higher = more signal; also: test concentration not given here
[2] = adipocyte viability effects, profiling panel, cell-based, 3T3-L1 adipocytes, calcein-AM fluorescence, 48 h, basal (AID 1163); details: 3T3-L1 adipocytes viability, higher = more signal; also: test concentration not given here
[3] = HepG2 cell viability effects, profiling panel, calcein-AM fluorescence, 48 h, basal (AID 1164); details: higher = more signal; also: test concentration not given here
[4] = MM1S cell viability effects, profiling panel, calcein-AM fluorescence, 48 h, basal (AID 1165); details: higher = more signal;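 also: viability of MM1S multiple myeloma cells under basal unstimulated conditions; test concentration not given here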
[5] = basal RPMI8226 viability, no added stimulus, profiling panel, cell-based, calcein-AM fluorescence, 48 h, PK04 Diversity Set (AID 1166); details: RPMI8226 myeloma viability, higher = more signal;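 also: cells grown under basal conditions without added stimulus; test concentration not given here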
[6] = basal HepG2 mitochondrial membrane potential changes, profiling panel, cell-based, JC-1 fluorescence, 24 h, 100 nL compound (AID 1167); details: higher = more signal; also: test concentration not given here
[7] = basal 3T3-L1 adipocyte mitochondrial potential changes, profiling panel, cell-based, JC-1 fluorescence, 3T3-L1 adipocytes, 24 h, 100 nL compound (AID 1168); details: JC-1 mitochondrial fluorescence, higher = more signal, called active from +8 up or from −8 down; also: test concentration not given here
[8] = basal RPMI8226 mitochondrial membrane potential changes, profiling panel, cell-based, JC-1 fluorescence, 24 h, 100 nL compound (AID 1169); details: RPMI8226 myeloma, JC-1 mitochondrial potential fluorescence, higher = more signal; also: test concentration not given here
[9] = basal MM1S mitochondrial membrane potential changes, profiling panel, cell-based, JC-1 fluorescence, 24 h, 100 nL compound (AID 1170); details: higher = more signal; also: test concentration not given here
[10] = A549 lung cancer cell viability effects, profiling panel, resazurin fluorescence, 24 h, PK04 Diversity Set (AID 1171); details: higher = more signal, called active from +8 up or from −8 down; also: test concentration not given here
[11] = HepG2 liver cancer cell viability effects, profiling panel, resazurin fluorescence, 24 h, PK04 Diversity Set (AID 1172); details: higher = more signal; also: test concentration not given here
[12] = basal S. cerevisiae growth modulation, no modifier, primary screen, OD600, strain BY4716, 24 h, basal condition (AID 1173); details: OD600, 24 h, higher = more signal, called active from +8 up or from −8 down
[13] = MM1S myeloma cell viability, profiling panel, resazurin fluorescence, basal, 24 h, PK04 Diversity Set (AID 1174); details: higher = more signal, called active from +8 up or from −8 down;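 also: MM1S multiple myeloma cell line; test concentration not given here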
[14] = molecular target: Dihydroorotate dehydrogenase (quinone), mitochondrial (Plasmodium falciparum (isolate 3D7)) (UniProt Q08210); test: PfDHODH enzyme inhibitors, primary screen, biochemical, C-terminal His tag, absorbance 600 nm (AID 1175); details: DCIP absorbance 600 nm, higher = more signal, called active from +8 up or from −8 down;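 also: recombinant parasite enzyme with a five histidine tag at its C terminus; test concentration not given here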
[15] = P. aeruginosa biofilm formation inhibitors, primary screen, strain PAO1, LB-PBS medium, absorbance 600 nm (AID 1176); also: test concentration not given here; details: P. aeruginosa PAO1 growth/biofilm, A600, 12 h; higher = more signal
[16] = S. cerevisiae RM11-1a growth modifiers, primary screen, strain RM11-1a, OD600, basal, 24 h (AID 1177); details: OD600, 24 h, higher = more signal, called active from +8 up or from −8 down;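 also: cultures grown under basal conditions with no added stressor; test concentration not given here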
[17] = E. coli acrAB mutant growth effects, primary screen, E. coli filamentation inducers, strain DRC39, OD650, 24 h (AID 1178); details: higher = more signal, called active from +8 up or from −8 down;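 also: growth measured as culture turbidity by optical density at 650 nm; test concentration not given here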
[18] = E. coli acrAB mutant growth effects, primary screen, E. coli filamentation inducers, strain DRC39, OD650, 48 h (AID 1179);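 also: screen aims at cell division blockers that make cells filament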; details: E. coli DRC39 delta-acrAB growth, higher = more signal, called active from +8 up or from −8 down
[19] = RPMI8226 myeloma cell viability, profiling panel, resazurin fluorescence, basal, 24 h, PK04 Diversity Set (AID 1180); details: higher = more signal;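 also: RPMI8826 multiple myeloma cell line at 5000 cells per well; test concentration not given here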
[20] = molecular target: E3 ubiquitin-protein ligase XIAP (Homo sapiens) (UniProt P98170); test: XIAP binders, primary screen, biophysical, small-molecule microarray, fluorescence 635 nm (AID 1181); details: small-molecule microarray binding, higher = more signal;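 also: score merges 667 nm emission and signal to noise over triplicate slides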
Chain of E3 ubiquitin-protein ligase XIAP (Homo sapiens) (P98170 whole entry, looked up): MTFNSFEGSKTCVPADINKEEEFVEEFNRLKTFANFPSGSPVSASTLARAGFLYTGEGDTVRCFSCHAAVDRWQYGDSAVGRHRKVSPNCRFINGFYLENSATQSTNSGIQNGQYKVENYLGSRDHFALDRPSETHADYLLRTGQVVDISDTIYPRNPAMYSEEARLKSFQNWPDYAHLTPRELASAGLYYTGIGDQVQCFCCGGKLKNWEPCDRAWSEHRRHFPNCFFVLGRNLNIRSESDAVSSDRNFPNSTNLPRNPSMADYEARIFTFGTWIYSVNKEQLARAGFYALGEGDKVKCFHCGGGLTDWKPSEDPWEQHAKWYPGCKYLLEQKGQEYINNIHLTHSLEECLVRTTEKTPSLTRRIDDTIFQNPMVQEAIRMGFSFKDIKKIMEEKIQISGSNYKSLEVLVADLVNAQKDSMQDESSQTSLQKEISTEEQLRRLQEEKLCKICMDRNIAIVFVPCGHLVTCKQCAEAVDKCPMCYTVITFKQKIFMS

Chain of Dihydroorotate dehydrogenase (quinone), mitochondrial (Plasmodium falciparum (isolate 3D7)) (Q08210 whole entry, looked up): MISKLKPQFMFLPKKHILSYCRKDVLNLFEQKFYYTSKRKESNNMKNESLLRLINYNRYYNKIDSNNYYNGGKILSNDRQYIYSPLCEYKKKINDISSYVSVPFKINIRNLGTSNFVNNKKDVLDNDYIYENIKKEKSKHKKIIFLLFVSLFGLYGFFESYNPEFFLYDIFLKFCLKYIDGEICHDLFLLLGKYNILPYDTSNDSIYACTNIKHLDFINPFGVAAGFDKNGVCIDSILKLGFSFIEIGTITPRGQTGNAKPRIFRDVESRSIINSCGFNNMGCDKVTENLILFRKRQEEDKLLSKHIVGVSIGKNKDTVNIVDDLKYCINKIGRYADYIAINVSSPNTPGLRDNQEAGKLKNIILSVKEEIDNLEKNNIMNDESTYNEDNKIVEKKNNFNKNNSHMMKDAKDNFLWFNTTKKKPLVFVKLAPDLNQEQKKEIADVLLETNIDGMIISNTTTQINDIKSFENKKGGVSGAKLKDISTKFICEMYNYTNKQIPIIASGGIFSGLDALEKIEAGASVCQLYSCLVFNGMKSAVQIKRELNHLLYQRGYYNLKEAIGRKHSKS

Row | SMILES | z-score [1] | z-score [2] | z-score [3] | z-score [4] | z-score [5] | z-score [6] | z-score [7] | z-score [8] | z-score [9] | z-score [10] | z-score [11] | z-score [12] | z-score [13] | composite z-score [14] | z-score [15] | z-score [16] | z-score [17] | z-score [18] | z-score [19] | composite z-score [20]
1 | O=C1OCC=C[C@H]2OC34C=CCN(CCN5CCOCC5)C(=O)[C@H]3N(CCCO)C(=O)[C@@H]4[C@@H]12 (stereo not given in full) | 0.74 | 1.38 | 0.811 | 1.11 | -1.16 | -0.326 | 0.584 (inactive) | 0.676 | 0.57 | -1.38 (inactive) | -0.31 | -0.187 (inactive) | -1.4 (inactive) | -0.283 (inactive) | -0.385 (inactive) | 0.451 (inactive) | -0.514 (inactive) | -1.15 (inactive) | -0.0279 | 0.0222
2 | COC(=O)C(CC#Cc1ccc2c(c1)[C@]1(C(=O)N2)[C@H](c2ccc(O)cc2)N2[C@H](c3ccccc3)[C@H](c3ccccc3)OC(=O)[C@H]2[C@@H]1C(=O)Nc1nc2ccccc2s1)C(=O)OC | 1.37 | 0.72 | 1.47 | 0.247 | -1.65 | -1.44 | -0.719 (inactive) | -0.712 | 0.422 | -0.351 (inactive) | 0.0384 | -1.11 (inactive) | 1.05 (inactive) | -5.21 (inactive) | 1.27 (inactive) | -1.44 (inactive) | 0.666 (inactive) | 1.04 (inactive) | 0.12 | -0.313
3 | CC(C)C[C@H]1NC(=O)[C@@]23C(=O)N[C@@H](Cc4ccccc4)C2[C@H](C)[C@@]2(C)O[C@H]2C3/C=C/C/C=C\CNC(=O)[C@H](Cc2ccccc2)NC1=O (stereo not given in full) | -0.278 | 0.733 | -1.03 | -0.207 | -0.567 | 0.804 | -0.172 (inactive) | -1.09 | 0.687 | 0.217 (inactive) | 0.183 | 0.0247 (inactive) | 0.333 (inactive) | -0.259 (inactive) | 0.0117 (inactive) | 1.66 (inactive) | 0.805 (inactive) | 0.199 (inactive) | 0.628 | 0.0842
4 | O=C(NCc1ccccc1)[C@@]1(Cc2ccccc2)N=C(c2ccc(OCCCO)cc2)O[C@H]1c1ccccc1 | -2.86 | 0.967 | -2.26 | -1.42 | -3.32 | 1.19 | -0.357 (inactive) | -1.02 | -1.55 | -0.331 (inactive) | -0.0664 | 0.629 (inactive) | -1.67 (inactive) | 0.987 (inactive) | 0.494 (inactive) | 1.7 (inactive) | 0.482 (inactive) | -0.3 (inactive) | -2.66 | -0.0563
5 | C=CCC(OC(C)=O)[C@@H]1[C@@H](N(Cc2ccc(-c3cccc(C(F)(F)F)c3)o2)C(=O)c2ccc(-c3ccccc3)cc2)c2cc(OCCCO)ccc2N1C(=O)c1ccc(-c2ccccc2)cc1 (stereo not given in full) | 0.0361 | 0.114 | 0.104 | 0.365 | -0.297 | 1.25 | -0.581 (inactive) | 0.287 | 0.872 | -0.176 (inactive) | -0.645 | 1.03 (inactive) | 0.0516 (inactive) | 0.0524 (inactive) | 0.268 (inactive) | 0.609 (inactive) | -0.386 (inactive) | -0.487 (inactive) | 0.0033 | 0.0471
6 | C=C(COC)/C(=C/C[C@H](OC(=O)c1ccncc1)c1ccc(OCCO)cc1)c1cnc2ccccc2c1 | 1.54 | 0.317 | -0.303 | -1.98 | 0.0703 | -0.232 | -0.472 (inactive) | 0.147 | -0.799 | 0.67 (inactive) | 0.444 | -0.309 (inactive) | -0.389 (inactive) | -3.5 (inactive) | 0.424 (inactive) | -0.401 (inactive) | -0.802 (inactive) | -0.679 (inactive) | -0.342 | -0.174
7 | O=C1OCCC/C=C\[C@H]2OC34C=CCN(Cn5nnc6ccccc65)C(=O)[C@H]3N(CCO)C(=O)[C@@H]4C12 (stereo not given in full) | 0.499 | 1.02 | -0.822 | 0.971 | -0.117 | 0.31 | 0.192 (inactive) | 0.656 | -0.345 | -0.66 (inactive) | -0.345 | -0.0322 (inactive) | 0.158 (inactive) | 1.16 (inactive) | 0.469 (inactive) | 0.821 (inactive) | 0.254 (inactive) | -0.146 (inactive) | 0.0966 | 0.213
8 | C=CC[C@]1(C(=O)N2CCCCC2)N=C(c2ccc(OCCCO)cc2)O[C@H]1c1ccccc1 | 0.396 | 0.0234 | -0.426 | -2.35 | -1.35 | 0.53 | -0.0613 (inactive) | -1.16 | 0.447 | 2.72 (inactive) | 1.77 | -2.06 (inactive) | 0.91 (inactive) | -0.309 (inactive) | -0.481 (inactive) | 0.646 (inactive) | 0.825 (inactive) | -0.189 (inactive) | 1.93 | -0.0563
9 | C[C@@H]1ON(c2cccc(C(=O)OC(C)(C)C)c2)[C@H](c2ccc(Br)cc2)[C@H]1C(=O)N1C(=O)OC[C@H]1Cc1ccccc1 | 0.407 | -0.941 | -0.0479 | -0.357 | -0.205 | -0.344 | 0.375 (inactive) | 0.0362 | 1.88 | 0.319 (inactive) | 0.0192 | 0.724 (inactive) | 0.433 (inactive) | 1.17 (inactive) | -0.295 (inactive) | 0.872 (inactive) | -0.741 (inactive) | -0.472 (inactive) | 1.25 | 0.127
